# PubChem BioAssay (Tox21)
# Results filed as inconclusive are left out. Entries that show only a call come without a potency. More than one record can exist for a structure, and the calls need not agree. The source made the active and inactive calls. Calls follow the shape of the dose curve; as a rule, active = well fitted activation curve with a large enough effect in the signal ratio in the repeat runs (not every such curve was filed as active); inconclusive = weak or mixed curves; inactive = flat fitted curve, though single readings scatter; the % refers to the signal ratio.
# Test: p53 small molecule agonists, cell-based qHTS assay (AID 1963582)
# Outline: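 Fluorescence intensity read-out of a beta-lactamase reporter under a p53 response element. Cells were exposed to DMSO-dissolved compounds for 16 h at 37 C, then developed with FRET substrate for 2 h at RT.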
# Potency is read from the fitted curve at half-maximal effect.
row,SMILES,Potency
1,CNC(=O)Oc1ccc2c(c1)[C@]1(C)CCN(C)[C@@H]1N2C,inactive
2,CCc1cccc(CC)c1N,inactive
3,CCC[C@H](N[C@@H](C)C(=O)N1[C@H](C(=O)O)C[C@@H]2CCCC[C@@H]21)C(=O)OCC,inactive
4,CC/C(C)=N/O,inactive
5,Clc1ccc(Cl)c(Cl)c1Cl,inactive
6,CC(=O)OCc1ccc2c(c1)OCO2,inactive
7,CCc1ccccc1CC,inactive
8,C=CC(=O)OCCCCCCCC(C)C,inactive
9,CS(=O)(=O)OCCCCOS(C)(=O)=O,inactive
10,CC(=O)Oc1ccc(C)cc1,inactive
11,Cc1ccc(C)c(O)c1C,inactive
12,O=C(O)c1cccc([N+](=O)[O-])c1,inactive
13,Nc1ccc(Cl)cc1Cl,inactive
14,COC(=O)C1CCC(C(=O)OC)CC1 (centres undefined),inactive
15,CC1(C)NC(=O)NC1=O,inactive
16,C=C1C2CCC(C2)C1(C)C (centres undefined),inactive
17,OC[C@H]1O[C@@H](Oc2ccc(O)cc2)[C@H](O)[C@@H](O)[C@@H]1O,inactive
18,CC(C)Cc1ccccc1,inactive
19,CC(=O)Oc1ccccc1C(=O)O,inactive
20,O=c1cc[nH]c(=S)[nH]1,inactive
21,CCCCC(CC)COC(=O)c1ccc(N(C)C)cc1 (centres undefined),inactive
22,CCC1(c2ccccc2)C(=O)NCNC1=O,inactive

row,SMILES,Potency
1,OC(CCl)CCl,inactive
2,O=CCc1ccccc1,inactive
3,C=C(C#N)C(=O)OCC,inactive
4,C=CCc1ccc(OC)c(OC)c1,inactive
5,C=C(C)C(=O)O,inactive
6,Cc1cc(C)c(O)c(C)c1,inactive
7,O=[N+]([O-])C(CO)(CO)CO,inactive
8,CCN(CCN)c1cccc(C)c1,inactive
9,CC(C)=CCl,inactive
10,OC[C@@H](O)[C@@H](O)[C@H](O)[C@H](O)CO,inactive
11,Nc1cccc(N)c1,inactive
12,O=C(O)c1ccc2c(c1)C(=O)OC2=O,inactive
13,Clc1ccc(Sc2cc(Cl)c(Cl)cc2Cl)cc1,inactive
14,OCc1cccc(Oc2ccccc2)c1,inactive
15,Clc1cc(Cl)c(Cl)cc1Cl,inactive
16,COC(=O)c1cccc(C(=O)OC)c1,inactive
17,O=C(O)Cc1ccccc1Nc1c(Cl)cccc1Cl,inactive
18,CCCCCCCCC,inactive
19,CCCCCCCCCCCC[N+](C)(C)C,inactive
20,c1ccc2ccccc2c1,inactive
21,C=C[C@@]1(C)CC(=O)[C@]2(O)[C@@]3(C)[C@@H](O)CCC(C)(C)[C@@H]3[C@H](O)[C@H](OC(C)=O)[C@@]2(C)O1,inactive
22,CCOC(=O)/C=C\C(=O)OCC,inactive

row,SMILES,Potency
1,Cc1cccc(O)c1,inactive
2,C=CCNC(N)=S,inactive
3,CCCCCCCC=O,inactive
4,Cc1ccc(S(=O)(=O)NCl)cc1,inactive
5,CCO[Si](CCCNC(N)=O)(OCC)OCC,inactive
6,CCCCOCCO,inactive
7,c1ccc2c(c1)c1cccc3ccc4cccc2c4c31,45.4 µM (active) and inactive
8,CN(C)CCC(c1ccccc1)c1ccccn1 (centres undefined),inactive
9,CCCCCCCCCCCCN,inactive
10,CC(C)Cc1ccc(C(C)C(=O)O)cc1 (centres undefined),inactive
11,Cc1ccc([N+](=O)[O-])c(C)c1,inactive
12,CC(=O)CCC=C(C)C,inactive
13,CC1(C)O[C@@H]2C[C@H]3[C@@H]4C[C@H](F)C5=CC(=O)CC[C@]5(C)[C@H]4[C@@H](O)C[C@]3(C)[C@]2(C(=O)CO)O1,inactive
14,Cc1cc(=O)oc2cc(O)ccc12,inactive
15,C#CC1(O)CC[C@H]2[C@@H]3CCC4=CCCC[C@@H]4[C@H]3CC[C@@]21C (some centres undefined),inactive
16,CCC(C)C=O (centres undefined),inactive
17,O=S(=O)(O)c1ccc2ccccc2c1,inactive
18,CCCCNC(N)=O,inactive
19,CCCCNS(=O)(=O)c1ccccc1,inactive
20,O=C(Nc1ccccc1SSc1ccccc1NC(=O)c1ccccc1)c1ccccc1,inactive
